Cycloheximide cs = Cycloheximide Counterscreen for Small Molecule Inhibitors of Shiga Toxin; cell reporter, cycloheximide protein synthesis inhibition counterscreen; max response, %; actives 12% (n = 300,000); AID 2314, 2010; in the data active means max response mostly above about 13%, no sharp cut-off; inactive means mostly below about 14%; further: read at 38.3 µM for the half of the compounds with a filed dose; 0% is about no effect
NS1 inh = qHTS Assay for Inhibitors of Influenza NS1 Protein Function | Potency, µM (titrated, usually from 46.1 µM), for the others: at the top dose activity, positive = more growth | actives 0.4% (n = 270,000) | AID 2326, 2010; further: potency means the concentration at half of the fitted maximal effect; actives are rising curves; nearly all actives have a fitted effect of over 50% in size
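Read-out: OD600 growth recovery of NS1-expressing budding yeast. Cells grown overnight at 30C in -URA glucose medium, washed, resuspended and diluted 1:100 in 2% galactose assay medium, pH 6.0. Same strain lacking NS1 served as positive control.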
SARS PLP yeast = qHTS of Yeast-based Assay for SARS-CoV PLP; Potency, µM (titrated, usually from 32.9 µM), without a hit: at the highest dose activity, positive = growth rescue, hits mostly activators; actives 0.19% (n = 330,000); S. cerevisiae expressing SARS-CoV PLpro, growth rescue; further: potency means the concentration at half of the fitted maximal effect; 0% is about no effect; nearly all actives have a fitted effect of over 55% in size
Shiga inhibitor = A qHTS for Small Molecule Inhibitors of Shiga Toxin; Vero cells, Shiga toxin protein synthesis inhibition reporter; actives 9.2% (n = 290,000); inhibition, % at 38.7 µM; AID 2315, 2010; in the data active means inhibition mostly above about 28%, no sharp cut-off; inactive means mostly below about 43%; further: 0% is about no effect
Starred values were filed as active, the others as inactive; ? = inconclusive; . = no result shown; + = active, no number. In the library only some 12% were active in any assay of this set; here they are far more common. Unless noted, the call rests on the fitted dose curve.

SMILES	Cycloheximide cs	NS1 inh	SARS PLP yeast	Shiga inhibitor
O=C(NC(=S)Nc1ncccn1)c1ccc(Cl)cc1Cl	30*	.	1%	127*
O=C(Nc1ccc(OCc2ccccc2)cc1)Nc1ccccc1C(=O)NCCCN1CCOCC1	35*	0%	-2%	48*
COc1cc2c(cc1O)CCC1C2CC[C@]2(C)[C@@H](O)CC[C@@H]12 (some centres undefined)	.	-33%	.	.
CCOC(=O)CN(C(=O)CSc1nnc(CNc2ccc(F)cc2)o1)c1ccccc1	22*	5%	-5%	-6
CCNC(=O)C/C(C)=N/NC(=O)C(=O)Nc1ccc(CC)cc1	26*	.	0%	37
CCN(CC)c1ccc(/C=N/NC(=O)Cc2nnc(NC(=O)Nc3ccccc3)s2)cc1	2	-8%	13%	-9
COC(OC)c1ccnc(-c2ccc(OC(C)=O)cc2)n1	22*	.	4%	50
CC(=O)N1CCCC(C(=O)c2ccc(Oc3ccccc3)cc2)C1 (centres undefined)	34*	-37%	-5%	57*
O=C1NC(=Nc2ccccc2)S/C1=C\c1ccccc1	19*	-7%	3%	.
O=C(NCC1CCCO1)c1sc2ccccc2c1Cl (centres undefined)	41*	-12%	-6%	73*
Cc1ccc(C(=O)NC(=S)N2CCCC2)cc1	11	15%	11%	15
CCN1CCCC1CNC(=O)c1cc(COc2ccc(C)c(C)c2)on1 (centres undefined)	32*	3%	0%	53*
O=C(O)c1ccccc1-c1ccccc1C(=O)Nc1ccc2c(c1)CCC2	2	?	-1%	.
CCCCN(CC)C(=O)c1cc2cc3ccc(Cl)cc3nc2o1	33*	0%	-4%	64*
CCOC(=O)/C=C/C(=O)OCC(=O)Nc1ccc(OC)c(Cl)c1	12*	-51%	-26%	-2
CCc1ccc(-c2cc(C)no2)cc1S(=O)(=O)N1CCOc2ccc(C)cc21	2	17%	-1%	-3
COC(=O)c1ccc(=O)c2nc3/c(=C/O)c(O)cc(=O)c3[nH]c12	1	1%	3.2µM*	11
COc1cccc(/C=N/Nc2cc(-n3nc(C)cc3-c3ccccc3)ncn2)c1O	-4	0%	?	-12
Cc1ccc(C)c(NC(=S)c2ccccn2)c1	50*	-34%	8%	95*
Clc1ccc2nc(-c3ccc4c(c3)OCO4)cn2c1	35*	-4%	-3%	76*
CCOC(=O)/C(C#N)=C/C1=C(N2CCOCC2)CC(C)(C)OC1	1	3%	4%	-6
COC(=O)c1ccc(NC(=O)Cn2nnc3ccccc32)cc1	38*	0%	?	67*
CN(C)CCCNc1ccc(-c2n[nH]c(=O)c3ccccc23)cc1[N+](=O)[O-]	2	3%	3%	.
O=c1c2ccccc2[nH]c(=S)n1-c1ccc2c(c1)OCCO2	45*	12%	1%	99*
COCCN(C(C)=O)c1nnc(-c2ccccn2)s1	18*	-47%	-3%	39
SMILES	Cycloheximide cs	NS1 inh	SARS PLP yeast	Shiga inhibitor
CC(=O)Nc1nnc(COc2ccccc2)s1	21*	-3%	0%	55*
CC(=O)N(c1nnc(-c2cccc(C)c2)s1)C1CCCC1	40*	9%	2%	.
COc1cccc(C2CC(c3cccs3)=NN2S(C)(=O)=O)c1OC (centres undefined)	2	-2%	1%	-1
Cc1ccc(CCC(=O)Nc2ccccc2C(=O)O)o1	26*	5%	-2%	59*
COc1ccc(CCNCC(=O)N2C(C)CCCC2C)cc1OC (centres undefined)	-2	.	-1%	-14
COCCN(CCOC)S(=O)(=O)c1ccc(C(=O)Nc2c(C)n(C)n(-c3ccccc3)c2=O)cc1	1	5%	0%	-2
Cc1ccc(S(=O)(=O)c2c(C)nn(-c3ccccc3)c2OC(=O)c2ccc(Br)o2)cc1	-3	4%	9%	1
Cc1ccc(/C=C/C(=O)Nc2nc3ccccc3[nH]2)cc1	37*	1%	-12%	35*
O=C(CC(C(=O)O)c1c(F)cccc1Cl)c1ccc(Cl)cc1 (centres undefined)	-3	6%	1%	23
CCOC(=O)COc1ncn(-c2ccccc2)n1	-1	-10%	1%	-6
CS(=O)(=O)c1ccc(-c2sc3ccccc3c2C(=O)NCCCN2CCOCC2)cc1	.	.	-6%	.
O=C(N/N=C/c1c[nH]c2ccccc12)c1cccc(O)c1	26*	3%	0%	70*
O=C(NCCCN1CCCC1=O)Nc1ccccc1Cl	7	-5%	-1%	20
O=C(N/N=C/c1ccc2c(c1)OCO2)c1cccnc1	48*	5%	1%	104*
CCc1ccc(CN(C)C(=O)c2cc(COc3ccc(OC)cc3Cl)on2)nc1	68*	-45%	0%	84*
Cc1cccc(C(=O)NNC(=O)/C=C/C(=O)O)c1	2	.	-1%	-6
Cc1ccc(OCC(=O)NN=C2c3ccccc3-c3ccccc32)cc1	-3	2%	-4%	-12
CC(C)(C)c1ccc(/C=N/NC(=O)c2ccccn2)cc1	38*	-3%	0%	42*
CN(C)CC(=O)Nc1nc(-c2ccccc2)cs1	12	-6%	0%	16
Cc1c(C)n(Cc2ccccc2)c2ncnc(NCCN(C)C)c12	-3	1%	5%	-2
COc1ccc(C(c2nnnn2Cc2ccccc2)N2CCN(c3nc4ccccc4s3)CC2)cc1OC (centres undefined)	-2	28%	-5%	13
O=C(C1CC(c2ccc(F)cc2)=NO1)N1CCCCC1 (centres undefined)	26*	-3%	-37%	61*
